This experiment has as its system Plasmodium falciparum. Description: GSK_TCMDC: Inhibition of Plasmodium falciparum 3D7 in whole red blood cells, using parasite LDH activity as an index of growth. Test compounds present at 2uM. The experiment is classed as functional.
Take `Cc1ccc2[nH]c(Nc3ccc(Nc4nc5cc(C)ccc5[nH]4)c(C)c3)nc2c1`: the Inhibition (usually how much of the control response was suppressed) worked out at 99%.

Take `COc1ccc(NC(=O)Nc2ccc(Nc3nc(C)cc(N(C)C)n3)cc2)cc1`: the Inhibition came out at 100%.

`COc1ccc2nccc([C@@H](O)CN3CCC(NCc4ccc5scnc5c4)CC3)c2c1.O=C(O)C(=O)O` returned an Inhibition of 100%.

Turning to `Cc1cc(C(=O)Nc2ccc3c(c2)CCN3C2CCN(Cc3ccc(F)cc3Cl)C2)no1` (stereo not given), the Inhibition was 95%.

`CCn1cnc2c(N3CCCCS3(=O)=O)cc(C(=O)N[C@@H](Cc3ccccc3)[C@H](O)CNC3CCOCC3)cc21` returned an Inhibition of 99%.

In turn, `NCC1CCCN1Cc1cccc(-c2cccc(-c3nc4cc(F)ccc4[nH]3)c2)c1.O=C(O)C(F)(F)F` (stereo not given) registered an Inhibition of 100%.

`Clc1ccc(CNC2CCN(CC3CCCCC3)CC2)cc1.O=C(O)C(F)(F)F` returned an Inhibition of 92%.

`CCCCCCCN(CCCCCCC)CCCC(=O)Nc1ccnc2ccc(OC)cc12.O=C(O)C(=O)O` showed an Inhibition of 100%.

For the compound `CCOc1ccccc1CCNC(C)Cc1ccc(C(=O)Nc2ccc(CC(C)NCCc3cccc(Cl)c3)cc2)cc1` (stereo not given), the Inhibition came out at 97%.

Consider `O=C(NCCCCN1CCC(c2ccc3c(c2O)CCCC3)CC1)c1ccc(-c2ccc(Cl)cc2)cc1`, for which the Inhibition was found to be 98%.

Take `O=C(O)C(F)(F)F.O=c1[nH]ccc2nc(N[C@@H]3CCNC3)nc(Nc3ccc4c(c3)S(=O)(=O)CC4)c12`: the Inhibition was found to be 100%.

`COc1ccccc1N1CCN(CCCCNC(=O)c2ccc(NC(=O)c3ccc(C(F)(F)F)cc3)cc2)CC1` had an Inhibition of 100%.

As for `Cc1cc(C(=O)NCc2ccc(-c3c(C)noc3C)cc2)n(-c2ccccc2)n1`, the Inhibition was 92%.

`COc1cccc(CN2CCCN(Cc3cccc(NC(=O)c4ccc(Cl)c(Cl)c4)c3)CC2)c1.O=C(O)C(F)(F)F`: the Inhibition came out at 89%.

For the compound `COc1cc2c(cc1OC)-c1cc(=Nc3c(C)cc(C)cc3C)n(C)c(=O)n1CC2.Cl`, the Inhibition is listed as 92%.

`Cc1cccc2nc(-c3ccc(-c4ccc(NC(=O)Nc5ccc(F)c(F)c5F)cc4)s3)[nH]c12` displayed an Inhibition of 100%.

Consider `CCc1cn2c3c(cc(C(=O)N[C@@H](Cc4ccccc4)[C@H](O)CNCc4ccccc4)cc13)N(C)S(=O)(=O)CC2.O=CO`, for which the Inhibition turned out to be 98%.

The compound `CN(Cc1cccc(O)c1)C1CCCN(c2cc(NC(=O)c3ccc(F)cc3)ccn2)C1.O=C(O)C(F)(F)F` (stereo not given) showed an Inhibition of 91%.

For the compound `COc1ccc(CCN(C)CCCCNC(=O)c2ccc(NC(=O)c3ccc(Cl)cc3)cc2)c(OC)c1`, the Inhibition was found to be 87%.

`COc1cccc(NC(=O)N2CCOC(CCN3CCC4(CCc5ccccc54)CC3)(c3ccc(Cl)c(Cl)c3)C2)c1` (stereo not given) yielded an Inhibition of 94%.

`COc1ccc(OCC(=O)Nc2cc(-c3nc4ccccc4[nH]3)ccc2Cl)cc1`: the Inhibition amounted to 94%.

`CC(=O)Nc1ncc(C(=O)Nc2cccc(-c3cccc(-c4nc5cc(C(F)(F)F)ccc5[nH]4)c3)c2)s1` returned an Inhibition of 100%.

Compound `Cc1ccc(NC(=S)NC2CCN(CCCCCNC(=O)/C=C/c3ccc(Cl)c(Cl)c3)CC2)cc1Cl` returned an Inhibition of 100%.

As for `CN(C)CCN(Cc1ccccc1-c1ccc(CNCCc2ccccc2)cc1)C(=O)c1ccccc1.O=C(O)C(F)(F)F`, the Inhibition worked out at 95%.

In the case of `CN(C)S(=O)(=O)c1ccc(N2CCN(CCC3(c4cccc(F)c4)CCN(C(=O)C(C)(C)C)CC3)CC2)c2nonc12`, the Inhibition is 91%.

On to `COc1cc(-c2cc(-c3ccc(S(C)(=O)=O)cc3)cnc2N)ccc1O`, for which the Inhibition is reported as 97%.

In turn, `C[C@@H]([C@@H](CCCCc1ccccc1)C(=O)N[C@H](C(=O)Nc1cccnc1)C(C)(C)C)N(O)C=O` yielded an Inhibition of 98%.

`COc1ccc2ncc(F)c(CCN3C[C@H](CNCc4cc(C#N)c5c(c4)OCCO5)[C@H](O)C3)c2n1.Cl` gave an Inhibition of 100%.

`CCOc1c(C)cc(C(F)(F)F)cc1CNCCCNc1cc(=O)c2ccccc2[nH]1.Cl` came in with an Inhibition of 97%.

As for `O=C(Nc1cccc(-c2cccc(F)c2)c1)C1CCN(Cc2ccc(O)cc2)CC1`, the Inhibition turned out to be 87%.

For the compound `CC(C)CNCc1cccc(-c2cccc(CN(CCN(C)C)C(=O)NCCc3ccccc3)c2)c1.O=C(O)C(F)(F)F`, the Inhibition is on record as 99%.

`COc1cccc(Nc2nccc(NCC(O)c3cccc(C(F)(F)F)c3)n2)c1` (stereo not given): the Inhibition was determined as 96%.

In turn, `O=C(O)C(F)(F)F.O=[N+]([O-])c1cccc(CNC2CCN(Cc3ccc(-c4ccccc4)cc3)CC2)c1` registered an Inhibition of 100%.

`COc1ccccc1N1CCN(C(C(=O)NCc2ccc3c(c2)OCO3)c2ccc3c(c2)OCCCO3)CC1` (stereo not given): the Inhibition is on record as 88%.

Turning to `COc1ccc(CNCc2ccc(-c3ccc(-c4nc5cccc(C)c5[nH]4)s3)cc2)cc1.O=C(O)C(F)(F)F`, the Inhibition was 100%.

Compound `COc1ccc(-c2nc(NC(=O)COc3ccc(C(C)=O)cc3)sc2C)cc1` had an Inhibition of 98%.

`CN1CCC(N2CCC(Oc3cccc(C(=O)NCCCC4CCCC4)c3)CC2)CC1`: the Inhibition was determined as 100%.

The compound `COc1ccc(CN(C)CCOc2ccc(NC(=O)c3cccc4c(=O)c5cc(SC)ccc5[nH]c34)cc2)cc1OC` showed an Inhibition of 96%.

Take `CCC(CN1C(=O)C(c2ccccc2)(c2ccccc2)N=C1N)c1ccccc1.O=CO` (stereo not given): the Inhibition was 98%.

`Cc1cc(Cl)ccc1NC(=O)Nc1ccc2nccc(N3CCN(C)CC3)c2c1` returned an Inhibition of 100%.

Values taken from ChEMBL document CHEMBL1157539, “Thousands of chemical starting points for antimalarial lead identification” (Nature, 2010).
